# Assay results as given in PubChem BioAssay AID651871 (Sanford-Burnham Center for Chemical Genomics, 2012).
# Values joined by “and” are separate entries in the source; they are usually repeats but may differ in a detail not shown here. Identical values can stand only once.
# System: HL-1
# Experiment: cardiomyocyte survival under oxidative or metabolic stress – cell-based, panel, H9c2 and HL-1, ATP luminescence, set 2, SAR follow-up (AID 651871);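 note: cells exposed to stressor for 2 h before ATP readout; reference of the scale not given here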
# Conditions: H9c2/HL-1 cardiomyocytes, 2-deoxyglucose stress, with 2-deoxyglucose, run 16, at 19.8 µM (top of the series)
structure (smiles),measurement,value
COc1ccc2c(c1OC)C(=O)N1c3ccccc3C(=O)N(Cc3cccc(Cl)c3Cl)C21 (stereo unspecified),activity (protection/inhibition),50.9% and 45%
